# Results filed as inconclusive are left out. Where a call stands in place of a potency, no number is given. Activity calls are given as the source filed them. Unless noted, calls come from the whole dose curve; as a rule, active = well fitted curve in the direction sought with a large enough effect; inconclusive = small, poorly fitted or top-dose-only effect, or another doubt; inactive = no such curve, though single readings can be large; an effect the other way counts as inactive or inconclusive.
# Key:
# [1] = target: Rap guanine nucleotide exchange factor 3 (Homo sapiens) (UniProt O95398); experiment: Counterscreen qHTS for agonist of cAMP-regulated guanine nucleotide exchange factor 3 (EPAC1) (AID 1645889); note: nearly all actives have a fitted effect of over 40% in size; note: potency is the fitted concentration of half-maximal effect
# Chain of Rap guanine nucleotide exchange factor 3 (Homo sapiens) (O95398 whole entry, looked up): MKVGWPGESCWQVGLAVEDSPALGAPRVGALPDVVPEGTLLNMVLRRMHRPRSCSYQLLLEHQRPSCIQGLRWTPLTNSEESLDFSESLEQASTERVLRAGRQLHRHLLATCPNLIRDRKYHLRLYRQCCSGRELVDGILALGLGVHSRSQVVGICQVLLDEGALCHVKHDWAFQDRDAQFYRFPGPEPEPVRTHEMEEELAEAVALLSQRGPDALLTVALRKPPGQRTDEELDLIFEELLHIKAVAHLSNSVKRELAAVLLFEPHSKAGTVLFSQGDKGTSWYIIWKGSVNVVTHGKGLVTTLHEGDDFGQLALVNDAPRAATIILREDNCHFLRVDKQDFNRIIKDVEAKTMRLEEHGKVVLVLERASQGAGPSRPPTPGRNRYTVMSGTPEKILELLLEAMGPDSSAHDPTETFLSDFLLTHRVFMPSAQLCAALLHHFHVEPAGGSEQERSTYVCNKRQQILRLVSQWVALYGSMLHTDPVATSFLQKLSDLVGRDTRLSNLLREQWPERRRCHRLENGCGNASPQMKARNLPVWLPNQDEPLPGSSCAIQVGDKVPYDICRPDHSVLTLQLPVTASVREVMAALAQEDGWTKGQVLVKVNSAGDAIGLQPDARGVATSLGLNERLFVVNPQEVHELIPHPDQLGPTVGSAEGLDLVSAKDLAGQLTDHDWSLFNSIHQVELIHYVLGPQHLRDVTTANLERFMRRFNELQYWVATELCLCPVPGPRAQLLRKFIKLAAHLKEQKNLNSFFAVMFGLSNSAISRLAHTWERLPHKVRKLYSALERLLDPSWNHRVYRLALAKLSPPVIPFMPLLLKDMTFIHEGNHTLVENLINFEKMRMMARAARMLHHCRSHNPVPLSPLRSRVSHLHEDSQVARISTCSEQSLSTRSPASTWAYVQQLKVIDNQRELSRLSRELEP
# Summary of the method: (§1)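 Rap1B-BODIPY-GDP 250 nM + GDP 50 uM; cpds 7-pt, final 9.74 nM–152 uM (activator mode) or from 7.32 nM upwards (inhibitor mode); RT; FI 480/540 nm at 5 and 30 min, then ± cAMP, reread.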
# [2] = target: Rap guanine nucleotide exchange factor 3 (Homo sapiens) (UniProt O95398); experiment: Counterscreen qHTS for antagonist of cAMP-regulated guanine nucleotide exchange factor 3 (EPAC1) (AID 1645888);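 note: fluorescence loss as bound BODIPY-GDP is released from Rap1B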
# Summary of the method: as §1
# [3] = target: Tumor susceptibility gene 101 protein (Homo sapiens) (UniProt Q99816); experiment: qHTS Assay for Iinhibitors of HIV-1 Budding by Blocking the Interaction of PTAP/TSG101: Hit Validation (AID 651600); note: nearly all actives have a fitted effect of over 70% in size
# Summary of the method: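 Tsg101 binding domain 10 uM + FITC-PTAP peptide 50 nM (final), 10 mM HEPES pH 7.5/0.15 M NaCl/0.01% Tween 20/3 mM EDTA/0.1 mM TCEP; 20 min RT; FP read, FITC filters.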
# [4] = target: Rap guanine nucleotide exchange factor 4 (Homo sapiens) (UniProt Q8WZA2); experiment: Confirmatory qHTS for antagonist of cAMP-regulated guanine nucleotide exchange factor 4 (EPAC2) (AID 1645885); note: nearly all actives have a fitted effect of over 25% in size
# Chain of Rap guanine nucleotide exchange factor 4 (Homo sapiens) (Q8WZA2 whole entry, looked up): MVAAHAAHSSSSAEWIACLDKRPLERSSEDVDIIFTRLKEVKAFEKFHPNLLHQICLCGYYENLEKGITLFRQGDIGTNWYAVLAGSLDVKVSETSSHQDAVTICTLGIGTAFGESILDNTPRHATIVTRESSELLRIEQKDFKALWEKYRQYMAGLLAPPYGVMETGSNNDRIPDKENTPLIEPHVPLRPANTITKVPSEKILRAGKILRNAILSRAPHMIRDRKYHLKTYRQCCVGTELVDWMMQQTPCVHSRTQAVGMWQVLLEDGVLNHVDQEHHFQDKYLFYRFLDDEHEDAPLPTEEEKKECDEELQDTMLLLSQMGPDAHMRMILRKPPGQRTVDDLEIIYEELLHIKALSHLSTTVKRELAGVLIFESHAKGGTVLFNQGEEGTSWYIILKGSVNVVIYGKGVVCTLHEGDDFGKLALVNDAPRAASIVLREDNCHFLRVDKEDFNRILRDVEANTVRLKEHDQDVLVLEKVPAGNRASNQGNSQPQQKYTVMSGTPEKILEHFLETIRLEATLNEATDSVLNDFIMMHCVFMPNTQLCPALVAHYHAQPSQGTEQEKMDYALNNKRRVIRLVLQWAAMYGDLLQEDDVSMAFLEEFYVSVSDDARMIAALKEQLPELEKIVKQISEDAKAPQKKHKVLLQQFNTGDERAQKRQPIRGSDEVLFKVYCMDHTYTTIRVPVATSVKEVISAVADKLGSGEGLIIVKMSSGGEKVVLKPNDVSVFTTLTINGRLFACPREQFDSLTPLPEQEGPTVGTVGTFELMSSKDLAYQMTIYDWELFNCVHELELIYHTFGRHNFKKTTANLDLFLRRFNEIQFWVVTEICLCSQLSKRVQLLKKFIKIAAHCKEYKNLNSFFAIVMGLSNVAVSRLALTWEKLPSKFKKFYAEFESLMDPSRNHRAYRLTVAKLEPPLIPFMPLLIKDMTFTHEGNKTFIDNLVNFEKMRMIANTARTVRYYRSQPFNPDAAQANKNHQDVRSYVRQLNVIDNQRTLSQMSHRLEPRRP
# [5] = target: DNA repair nuclease/redox regulator APEX1 (Homo sapiens) (UniProt P27695); experiment: qHTS Validation Assay for Inhibitors of the Human Apurinic/apyrimidinic Endonuclease 1 (APE1) (AID 1705;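 note: TAMRA fluorescence gain over two minutes as APE1 cuts a quenched THF abasic duplex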)
# Chain of DNA repair nuclease/redox regulator APEX1 (Homo sapiens) (P27695 whole entry, looked up): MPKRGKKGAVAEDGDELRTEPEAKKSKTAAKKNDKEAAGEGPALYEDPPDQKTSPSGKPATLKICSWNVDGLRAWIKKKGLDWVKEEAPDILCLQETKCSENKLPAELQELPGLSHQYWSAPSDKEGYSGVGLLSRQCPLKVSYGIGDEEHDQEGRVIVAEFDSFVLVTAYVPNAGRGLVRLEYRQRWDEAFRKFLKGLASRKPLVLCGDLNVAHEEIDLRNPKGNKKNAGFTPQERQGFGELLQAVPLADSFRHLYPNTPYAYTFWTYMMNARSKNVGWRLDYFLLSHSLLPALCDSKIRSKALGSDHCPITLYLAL
# Summary of the method: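 Read-out: TAMRA fluorescence (525 nm ex, 598 nm em) from cleavage of a quenched THF abasic-site duplex, 50 nM final; activity taken as intensity change between third and first of three reads 60 s apart.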
# [6] = Counterscreen for APE1 Inhibitors: Fluorescent Dye Displacement Validation Assay (AID 1707)
# Summary of the method: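 Reaction mixture of 250 nM Thiazole Orange and 50 nM double-stranded abasic-site DNA was dispensed, compounds were pin-transferred, and fluorescence was read at endpoint (480 nm ex, 540 nm em). Reduced fluorescence indicated dye displacement by DNA binding.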
# [7] = target: Endonuclease 4 (Escherichia coli (strain K12)) (UniProt P0A6C1); experiment: Counterscreen for APE1 Inhibitors: qHTS Validation Assay for Inhibitors of Endonuclease IV (AID 1708)
# Summary of the method: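 Incision of a double-stranded 50 nM TAMRA/BHQ-2 abasic substrate was followed kinetically (525/598 nm, reads every 60 s) after 15 min enzyme–compound preincubation with 2 nM EndoIV in pH 7.5 Tris buffer with MgCl2, DTT and Tween-20; concentration-response format.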
# [8] = qHTS for differential inhibitors of proliferation of Plasmodium falciparum line GB4 (AID 1816); settings: Potency: Plasmodium falciparum GB4 proliferation inhibition;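 note: parasite growth measured after 72 h incubation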
# [9] = qHTS for differential inhibitors of proliferation of Plasmodium falciparum line 3D7 (AID 1876);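 note: parasite growth measured after three days of culture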
# [10] = qHTS for differential inhibitors of proliferation of Plasmodium falciparum line D10 (AID 1877);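 note: parasites grown with compound for 72 h before DNA staining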
# [11] = qHTS for differential inhibitors of proliferation of Plasmodium falciparum line Dd2 (AID 1882); settings: Potency: Plasmodium falciparum Dd2 proliferation inhibition; note: nearly all actives have a fitted effect of over 65% in size
# Summary of the method: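 SYBR Green DNA fluorescence (ex 485, em 535 nm) after overnight lysis quantifies parasite growth; compound exposure lasted 72 h at 37 C on infected red cells at 2.5% hematocrit, 0.3% parasitemia (final). Artemisinin 0.29 uM and vehicle wells define normalization.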
# [12] = qHTS for differential inhibitors of proliferation of Plasmodium falciparum line HB3 (AID 1886); settings: Potency: Plasmodium falciparum HB3 proliferation inhibition;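 note: parasites grown with compound for 72 h before SYBR Green readout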
# [13] = target: Ferritin light chain (Equus caballus) (UniProt P02791); experiment: qHTS Validation Assay for Identification of Novel General Anesthetics (AID 2323)
# Chain of Ferritin light chain (Equus caballus) (P02791 2-175 limits assumed): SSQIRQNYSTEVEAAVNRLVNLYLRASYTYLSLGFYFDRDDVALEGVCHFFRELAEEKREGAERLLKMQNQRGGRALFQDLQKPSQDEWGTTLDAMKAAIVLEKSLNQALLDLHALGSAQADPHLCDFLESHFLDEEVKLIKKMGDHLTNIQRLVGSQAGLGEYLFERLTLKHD
# Summary of the method: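 10 uM horse-spleen apoferritin + 1-AMA (50% saturated, PBS); cpd pin-transferred, 10 min RT. Ex 380/Em 535 nm endpoint. Activity normalized between free 1-AMA and 1-AMA/apoferritin; 4-parameter Hill fit of concentration-response.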
# [14] = target: ATP-dependent DNA helicase Q1 (Homo sapiens) (UniProt P46063); experiment: qHTS Validation Assay for Inhibitors of RecQ-Like Dna Helicase 1 (RECQ1) (AID 2353)
# Chain of ATP-dependent DNA helicase Q1 (Homo sapiens) (P46063 whole entry, looked up): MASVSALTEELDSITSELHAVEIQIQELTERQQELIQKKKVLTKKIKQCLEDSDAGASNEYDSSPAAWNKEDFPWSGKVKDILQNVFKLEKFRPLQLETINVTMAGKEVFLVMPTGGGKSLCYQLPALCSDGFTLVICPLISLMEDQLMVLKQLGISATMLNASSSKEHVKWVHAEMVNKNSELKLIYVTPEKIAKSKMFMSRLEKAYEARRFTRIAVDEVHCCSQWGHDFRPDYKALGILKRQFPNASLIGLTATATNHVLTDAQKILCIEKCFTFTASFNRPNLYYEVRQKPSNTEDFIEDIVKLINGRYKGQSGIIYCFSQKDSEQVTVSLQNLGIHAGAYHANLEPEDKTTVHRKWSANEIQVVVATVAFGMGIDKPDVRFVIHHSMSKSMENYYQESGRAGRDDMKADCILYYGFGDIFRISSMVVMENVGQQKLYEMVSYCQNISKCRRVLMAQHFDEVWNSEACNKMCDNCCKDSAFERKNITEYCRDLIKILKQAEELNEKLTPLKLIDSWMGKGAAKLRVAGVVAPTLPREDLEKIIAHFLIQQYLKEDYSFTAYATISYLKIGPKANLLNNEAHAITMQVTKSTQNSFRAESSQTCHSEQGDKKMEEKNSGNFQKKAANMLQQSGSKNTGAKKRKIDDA
# Summary of the method: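 RECQ1T1 50 nM; forked duplex (20 bp + 30-nt ss tails) 200 nM, ATP 2 mM final; pH 8.0, 2 mM MgCl2, 2.5 ug/ml poly(dI-dC); 15 min compound preincubation; discontinuous kinetic read over 2 h at RT.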
# [15] = Quantitative high throughput screen for delayed death inhibitors of the malarial parasite plastid, 96 hour incubation (AID 488745);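 note: luciferase-expressing P. falciparum in erythrocytes at 2% hematocrit and 0.1% parasitemia; nearly all actives have a fitted effect of over 70% in size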
# Summary of the method: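 Readout is firefly luciferase luminescence from an integrated reporter in P. falciparum; lower signal marks inhibited growth. Cultures at 2% hematocrit and 0.1% parasitemia were treated with compound across two generations (96 h, 37 C, 5% CO2).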
# [16] = Quantitative high throughput screen for delayed death inhibitors of the malarial parasite plastid, 48 hour incubation (AID 488752); note: nearly all actives have a fitted effect of over 65% in size
# Summary of the method: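 First, compound was pinned into RPMI 1640 medium containing 0.5% Albumax. Next, reporter-parasite-infected erythrocytes were added to 2% hematocrit and 0.1% parasitemia. After 48 h at 37 C under 5% CO2, luciferase detection reagent was added and luminescence read.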
# [17] = target: Thyrotropin receptor (Homo sapiens) (UniProt P16473); experiment: qHTS Assay for Antagonists of the Thyroid Stimulating Hormone Receptor (AID 488980)
# Chain of Thyrotropin receptor (Homo sapiens) (P16473 whole entry, looked up): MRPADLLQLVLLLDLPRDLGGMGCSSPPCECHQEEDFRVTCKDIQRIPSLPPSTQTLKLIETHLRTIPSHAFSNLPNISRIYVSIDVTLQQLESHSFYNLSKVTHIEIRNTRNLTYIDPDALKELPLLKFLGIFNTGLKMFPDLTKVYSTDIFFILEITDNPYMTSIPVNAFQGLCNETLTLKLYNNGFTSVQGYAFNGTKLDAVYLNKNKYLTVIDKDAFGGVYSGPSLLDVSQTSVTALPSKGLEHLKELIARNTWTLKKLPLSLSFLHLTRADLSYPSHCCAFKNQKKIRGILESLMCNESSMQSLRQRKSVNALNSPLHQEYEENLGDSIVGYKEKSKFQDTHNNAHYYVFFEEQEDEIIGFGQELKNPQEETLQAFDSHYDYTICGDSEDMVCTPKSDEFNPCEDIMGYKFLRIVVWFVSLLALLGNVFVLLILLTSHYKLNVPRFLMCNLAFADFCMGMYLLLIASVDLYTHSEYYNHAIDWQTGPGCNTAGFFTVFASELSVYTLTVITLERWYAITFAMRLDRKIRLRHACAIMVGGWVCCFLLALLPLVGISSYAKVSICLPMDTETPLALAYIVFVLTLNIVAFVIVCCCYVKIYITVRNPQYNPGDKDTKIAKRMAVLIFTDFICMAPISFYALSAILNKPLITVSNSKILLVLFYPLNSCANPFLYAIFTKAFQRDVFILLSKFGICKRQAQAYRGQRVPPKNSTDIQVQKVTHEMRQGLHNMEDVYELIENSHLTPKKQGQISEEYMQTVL
# Summary of the method: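 TSHR-HEK293 cells; 70 uM RO 20-1724 PDE inhibitor; compound + EC80 TSH (4 nM final); anti-cAMP cryptate antibody/cAMP-d2 in lysis buffer, 30 min RT; HTRF 665/620 nm read.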
# [18] = target: Thyrotropin-releasing hormone receptor (Homo sapiens) (UniProt P34981); experiment: qHTS for Small Molecule Agonists and Allosteric Enhancers of Human TRH Receptor: Validation Screen for Agonists (AID 493127;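 active = calcium activation more than 3 SD above the typical response in the agonist read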;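 note: intracellular calcium rise by fluo-8 fluorescence before TRH EC20 addition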); settings: TRH receptor agonist cell assay; at 2 µM; stronger effect = higher value
# Summary of the method: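 Compounds are added by online pintool to dye-loaded TRHR cells while fluorescence is recorded every second. A rise in calcium signal during the agonist read marks activation; a later 10 nM TRH addition (EC20) serves the separate enhancer mode.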
# [19] = target: Galactokinase (Homo sapiens) (UniProt P51570); experiment: qHTS Validation Assay for Inhibitors of Human Galactokinase (GALK) (AID 493189)
# Chain of Galactokinase (Homo sapiens) (P51570 whole entry, looked up): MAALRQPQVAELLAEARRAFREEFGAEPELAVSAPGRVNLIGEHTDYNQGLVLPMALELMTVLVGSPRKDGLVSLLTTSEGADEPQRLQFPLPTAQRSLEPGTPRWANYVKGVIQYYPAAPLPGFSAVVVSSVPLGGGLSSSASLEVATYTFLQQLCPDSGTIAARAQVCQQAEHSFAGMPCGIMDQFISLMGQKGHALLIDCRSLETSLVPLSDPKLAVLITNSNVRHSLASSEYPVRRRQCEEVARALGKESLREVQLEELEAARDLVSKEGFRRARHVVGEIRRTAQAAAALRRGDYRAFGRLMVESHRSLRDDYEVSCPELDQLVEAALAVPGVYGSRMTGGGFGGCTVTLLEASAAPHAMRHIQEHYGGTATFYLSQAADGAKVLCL
# Summary of the method: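 Luminescence from leftover ATP (Kinase-Glo Plus, 10 min) served as read-out after a 1 h room-temperature reaction of 5 nM GALK, 100 uM galactose and 35 uM ATP at pH8.0.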
# [20] = Validation screen for small molecules that induce DNA re-replication in SW480 colon adenocarcinoma cells (AID 504364)
# Summary of the method: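 Image-based qHTS: compounds were incubated with SW480 cells for 48 hr, nuclei stained with Hoechst, and per-nucleus fluorescence intensity scanned to flag cells with excess DNA content.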
# [21] = qHTS for differential inhibitors of proliferation of Plasmodium falciparum line W2 (AID 1883); settings: Potency: Plasmodium falciparum W2 proliferation inhibition;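 note: potency is the fitted concentration of half-maximal effect; parasites grown with compound for 72 h before lysis and staining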
# [22] = qHTS Assay for Modulators of Human Peripheral Myelin Protein 22 (PMP22) Expression/Activity (AID 1967; active = well fitted curve in the direction sought with a large enough effect in the signal ratio; the % refers to the signal ratio)
# Summary of the method: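 Mouse MSC80 Schwann line, Pmp22 promoter–CBG68 reporter, EF-alpha–CBR internal control. 24h compound exposure, 37 °C/5% CO2, DMEM + 10% FBS. Readout: corrected green/red luminescence ratio, normalized to untreated cells; concentration-response curves fitted and classified.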
# [23] = Validation screen for small molecules that induce DNA re-replication in MCF 10A normal breast cells (AID 463097); note: nearly all actives have a fitted effect of over 60% in size
# Summary of the method: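 250 MCF 10A cells/well; compound pin-transferred; 48 hr, 37 C, 5% CO2; Hoechst 40 min; imaged 405/500-530 nm. Hits = more high-intensity nuclei.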
# [24] = target: Voltage-gated inwardly rectifying potassium channel KCNH2 (Homo sapiens) (UniProt Q12809); experiment: qHTS Assay for Small Molecule Inhibitors of the Human hERG Channel Activity (AID 588834);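 note: top concentration of the series differs between compounds; lower thallium flux fluorescence means stronger hERG block; nearly all actives have a fitted effect of over 50% in size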
# Summary of the method: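 Thallium-flux (FluxOR) read-out on FDSS: fluorescence read 10 s before and 2 min after stimulation buffer. hERG-BacMam-transduced U2OS cells, compound exposure about 10 min. AC50 by standard Hill equation.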
# [25] = NCATS anti-infectives library activity on HEK293 viability as a counter-qHTS vs the C. elegans viability qHTS (AID 1745854);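 note: HEK293 cells exposed to compounds for 24 hr before the viability read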
# Summary of the method: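 Counter-screen for cytotoxicity: HEK293, 24 hr, 37C, compounds up to 41.7 uM final (a dilution series, 1:5). Readout CellTiter-Glo luminescence, 10 min RT. Digitonin control, 83.3 uM final.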
# [26] = target: Catechol O-methyltransferase (Homo sapiens) (UniProt P21964); experiment: Confirmatory Screen for Target Class Profiling of Small Molecule Inhibitors of Methyltransferases (AID 1745852); settings: MTase-Glo luminescence, SAH detection, recombinant enzyme; measured here: COMT max response; stronger effect = lower value
# Chain of Catechol O-methyltransferase (Homo sapiens) (P21964 whole entry, looked up): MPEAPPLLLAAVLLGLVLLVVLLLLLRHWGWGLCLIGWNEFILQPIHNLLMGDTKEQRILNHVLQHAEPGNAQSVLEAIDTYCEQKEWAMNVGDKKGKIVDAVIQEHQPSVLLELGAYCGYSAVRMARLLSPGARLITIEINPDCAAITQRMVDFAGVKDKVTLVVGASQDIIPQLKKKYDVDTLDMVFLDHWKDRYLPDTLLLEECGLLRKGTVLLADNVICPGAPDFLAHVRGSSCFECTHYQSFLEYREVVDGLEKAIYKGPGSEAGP
# [27] = target: Guanidinoacetate N-methyltransferase (Homo sapiens) (UniProt Q14353); experiment: as above; settings: activity change, negative = inhibition: at 57.3 µM (top of the series) unless noted
# [28] = target: Nicotinamide N-methyltransferase (Homo sapiens) (UniProt P40261); experiment: as above; settings: MTase-Glo luminescence, SAH detection, recombinant enzyme; measured here: NNMT max response; stronger effect = lower value
# [29] = target: Phenylethanolamine N-methyltransferase (Homo sapiens) (UniProt P11086); experiment: as above; settings: MTase-Glo luminescence, SAH detection, recombinant enzyme; measured here: PNMT max response; stronger effect = lower value
# Chain of Phenylethanolamine N-methyltransferase (Homo sapiens) (P11086 whole entry, looked up): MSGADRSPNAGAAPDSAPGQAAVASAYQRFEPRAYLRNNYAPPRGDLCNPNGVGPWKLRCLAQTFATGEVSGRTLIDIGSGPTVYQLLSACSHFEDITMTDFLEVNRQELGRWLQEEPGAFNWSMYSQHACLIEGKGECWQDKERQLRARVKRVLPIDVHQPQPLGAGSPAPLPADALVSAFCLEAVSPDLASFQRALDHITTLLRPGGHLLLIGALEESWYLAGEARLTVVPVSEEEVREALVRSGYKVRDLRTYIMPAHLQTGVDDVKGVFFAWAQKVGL
smiles,measurement,setting,value
COc1ccc(C(=O)Nc2ccccc2C(=O)O)cc1NC(=O)C(c1ccccc1)c1ccccc1,Potency,[1],112 µM (active)
COc1ccc(-c2nc3ccccc3nc2-c2ccccc2)cc1OC,Potency,[2],inactive
O=C(NCCC1CCCCN1S(=O)(=O)c1ccc(Cl)cc1)C(=O)NCc1ccco1 (configuration not stated),Potency,[1],89.1 µM (active)
CN(C)/C=C/c1onc(-c2c(Cl)cccc2Cl)c1C#N,Potency,[2],inactive
same,Potency,[1],inactive
OC[C@@H]1[C@@H](c2ccccc2)C(c2ccccc2)=NN1c1ccccc1,Potency,[2],inactive
COc1ccc(-c2n[nH]c(C)c2-c2ccccc2OC)c(O)c1,Potency,[2],inactive
same,Potency,[1],inactive
CCOC(=O)c1sc(NC(=O)CN2C(=O)NC3(CC(C)CC(C)(C)C3)C2=O)cc1C (configuration not stated),Potency,[1],89.1 µM (active)
CCC(=O)N(CCC(c1ccccc1)c1ccco1)Cc1cccs1 (configuration not stated),Potency,[2],inactive
Cc1ccc2oc(=O)n(Cc3ccc(OC(C)C)cc3)c2c1,Potency,[2],inactive
CCOC(=O)c1c(-c2ccccc2)oc2ccc(O)cc12,Potency,[2],inactive
CN1/C(=C\C=C2/C(=O)Oc3ccccc3C2=O)C(C)(C)c2ccccc21,Potency,[3],inactive
same,Potency,[4],inactive
same,Potency,[1],20 µM (active)
CC[C@H](C)C(=O)O[C@H]1CCC=C2C=C[C@H](C)[C@H](CC[C@@H]3C[C@H](O)CC(=O)O3)C21 (some centres not stated),Potency,[5],inactive
same,outcome,[6],inactive
same,Potency,[7],inactive
same,Potency,[8],inactive
same,Potency,[9],inactive
same,Potency,[10],inactive
same,Potency,[11],inactive
same,Potency,[12],inactive
same,outcome,[13],inactive
same,outcome,[14],inactive
same,Potency,[15],inactive
same,Potency,[16],inactive
same,outcome,[17],inactive
same,activation,[18],-5% (inactive)
same,outcome,[19],inactive
same,Potency,[20],inactive
C[C@]12C[C@H](O)C3[C@@H](CCC4=CC(=O)CC[C@@]43C)[C@@H]1CC[C@@H]2C(=O)CO (some centres not stated),Potency,[5],inactive
same,outcome,[6],inactive
same,Potency,[7],inactive
same,Potency,[11],inactive
same,Potency,[21],11.2 µM (active)
same,Potency,[12],inactive
same,outcome,[22],inactive
same,outcome,[14],inactive
same,Potency,[23],inactive
same,Potency,[16],inactive
same,outcome,[17],inactive
same,outcome,[19],inactive
same,Potency,[20],inactive
same,Potency,[24],inactive
O=C1OC(c2ccccc2)(c2ccc(O)cc2)c2ccccc21 (configuration not stated),"activity change, negative = inhibition",[2],-9.22% [at 30.8 µM] (inactive)
COc1ccc(/C=N/n2cnc3c([nH]c4ccc(F)cc43)c2=O)cc1CN1CCCC1,Potency,[1],inactive
Cc1cc2ccccn2c1C(=O)c1ccccc1Br,Potency,[4],inactive
same,Potency,[2],inactive
same,Potency,[1],25.1 µM (active)
O=C(COc1ccc(Cl)cc1Cl)NNC(=S)NCc1ccco1,Potency,[2],inactive
O=c1cc(Cl)c(-c2ccccc2)nn1Cc1ccc(Cl)cc1,Potency,[2],inactive
COc1cccc(Nc2nnc(-c3cc4ccc(O)cc4oc3=O)s2)c1,Potency,[2],inactive
same,Potency,[25],inactive
O=C(CC1Sc2ccccc2NC1=O)OCc1cc(=O)oc2cc(O)ccc12 (configuration not stated),Potency,[4],inactive
same,Potency,[1],inactive
Clc1ccc(C2Nc3cccc4cccc(c34)N2)c(Cl)c1,Potency,[2],inactive
CCc1ccccc1NC1c2ccccc2C(=O)N1Cc1ccco1 (configuration not stated),"activity change, negative = inhibition",[2],-4.2% [at 30.8 µM] (inactive)
COc1cccc(Nc2cc3c(cn2)CN(Cc2cccnc2)CCN3)c1,activity,[26],1.92%
same,"activity change, negative = inhibition",[27],2.65% [at 85.7 µM]
same,activity,[28],-7.33%
same,activity,[29],-8.41%

# Reference: PubChem BioAssay (NCATS)
